Results published in PubChem BioAssay.
Activity calls are given as the source filed them. Unless noted, the rule behind the calls is not given here.

Experiments:
[1] = A549 cell viability effects, profiling panel, calcein-AM fluorescence, 48 h, basal (AID 1162); conditions: higher = more signal; note: test concentration not given here
[2] = adipocyte viability effects, profiling panel, cell-based, 3T3-L1 adipocytes, calcein-AM fluorescence, 48 h, basal (AID 1163); conditions: 3T3-L1 adipocytes viability, higher = more signal; note: test concentration not given here
[3] = HepG2 cell viability effects, profiling panel, calcein-AM fluorescence, 48 h, basal (AID 1164); conditions: higher = more signal; note: test concentration not given here
[4] = MM1S cell viability effects, profiling panel, calcein-AM fluorescence, 48 h, basal (AID 1165); conditions: higher = more signal;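 note: viability of MM1S multiple myeloma cells under basal unstimulated conditions; test concentration not given here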
[5] = basal RPMI8226 viability, no added stimulus, profiling panel, cell-based, calcein-AM fluorescence, 48 h, PK04 Diversity Set (AID 1166); conditions: RPMI8226 myeloma viability, higher = more signal;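 note: cells grown under basal conditions without added stimulus; test concentration not given here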
[6] = basal HepG2 mitochondrial membrane potential changes, profiling panel, cell-based, JC-1 fluorescence, 24 h, 100 nL compound (AID 1167); conditions: higher = more signal; note: test concentration not given here
[7] = basal 3T3-L1 adipocyte mitochondrial potential changes, profiling panel, cell-based, JC-1 fluorescence, 3T3-L1 adipocytes, 24 h, 100 nL compound (AID 1168); conditions: JC-1 mitochondrial fluorescence, higher = more signal, called active from +8 up or from −8 down; note: test concentration not given here
[8] = basal RPMI8226 mitochondrial membrane potential changes, profiling panel, cell-based, JC-1 fluorescence, 24 h, 100 nL compound (AID 1169); conditions: RPMI8226 myeloma, JC-1 mitochondrial potential fluorescence, higher = more signal; note: test concentration not given here
[9] = basal MM1S mitochondrial membrane potential changes, profiling panel, cell-based, JC-1 fluorescence, 24 h, 100 nL compound (AID 1170); conditions: higher = more signal; note: test concentration not given here
[10] = A549 lung cancer cell viability effects, profiling panel, resazurin fluorescence, 24 h, PK04 Diversity Set (AID 1171); conditions: higher = more signal, called active from +8 up or from −8 down; note: test concentration not given here
[11] = HepG2 liver cancer cell viability effects, profiling panel, resazurin fluorescence, 24 h, PK04 Diversity Set (AID 1172); conditions: higher = more signal; note: test concentration not given here
[12] = basal S. cerevisiae growth modulation, no modifier, primary screen, OD600, strain BY4716, 24 h, basal condition (AID 1173); conditions: OD600, 24 h, higher = more signal, called active from +8 up or from −8 down
[13] = MM1S myeloma cell viability, profiling panel, resazurin fluorescence, basal, 24 h, PK04 Diversity Set (AID 1174); conditions: higher = more signal, called active from +8 up or from −8 down;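 note: MM1S multiple myeloma cell line; test concentration not given here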
[14] = target: Dihydroorotate dehydrogenase (quinone), mitochondrial (Plasmodium falciparum (isolate 3D7)) (UniProt Q08210); assay: PfDHODH enzyme inhibitors, primary screen, biochemical, C-terminal His tag, absorbance 600 nm (AID 1175); conditions: DCIP absorbance 600 nm, higher = more signal, called active from +8 up or from −8 down;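 note: recombinant parasite enzyme with a five histidine tag at its C terminus; test concentration not given here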
Sequence of Dihydroorotate dehydrogenase (quinone), mitochondrial (Plasmodium falciparum (isolate 3D7)) (Q08210 whole entry, looked up): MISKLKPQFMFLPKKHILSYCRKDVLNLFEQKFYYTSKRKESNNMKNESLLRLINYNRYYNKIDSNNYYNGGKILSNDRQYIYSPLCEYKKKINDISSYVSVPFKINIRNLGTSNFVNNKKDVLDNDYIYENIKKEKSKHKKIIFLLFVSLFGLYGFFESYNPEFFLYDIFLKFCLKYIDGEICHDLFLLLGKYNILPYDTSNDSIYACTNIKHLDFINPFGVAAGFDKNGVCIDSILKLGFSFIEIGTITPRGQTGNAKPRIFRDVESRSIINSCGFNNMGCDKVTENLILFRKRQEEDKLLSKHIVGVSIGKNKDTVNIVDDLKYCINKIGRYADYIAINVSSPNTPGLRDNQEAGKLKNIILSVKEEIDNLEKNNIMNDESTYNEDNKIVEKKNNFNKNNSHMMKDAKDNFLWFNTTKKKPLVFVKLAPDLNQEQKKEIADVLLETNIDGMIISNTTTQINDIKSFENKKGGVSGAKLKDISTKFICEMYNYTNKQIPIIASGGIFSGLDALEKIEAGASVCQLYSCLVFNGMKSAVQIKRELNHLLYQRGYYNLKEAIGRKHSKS

[15] = P. aeruginosa biofilm formation inhibitors, primary screen, strain PAO1, LB-PBS medium, absorbance 600 nm (AID 1176); note: test concentration not given here; conditions: P. aeruginosa PAO1 growth/biofilm, A600, 12 h; higher = more signal
[16] = S. cerevisiae RM11-1a growth modifiers, primary screen, strain RM11-1a, OD600, basal, 24 h (AID 1177); conditions: OD600, 24 h, higher = more signal, called active from +8 up or from −8 down;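 note: cultures grown under basal conditions with no added stressor; test concentration not given here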
[17] = E. coli acrAB mutant growth effects, primary screen, E. coli filamentation inducers, strain DRC39, OD650, 24 h (AID 1178); conditions: higher = more signal, called active from +8 up or from −8 down;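 note: growth measured as culture turbidity by optical density at 650 nm; test concentration not given here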
[18] = E. coli acrAB mutant growth effects, primary screen, E. coli filamentation inducers, strain DRC39, OD650, 48 h (AID 1179);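 note: screen aims at cell division blockers that make cells filament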; conditions: E. coli DRC39 delta-acrAB growth, higher = more signal, called active from +8 up or from −8 down
[19] = RPMI8226 myeloma cell viability, profiling panel, resazurin fluorescence, basal, 24 h, PK04 Diversity Set (AID 1180); conditions: higher = more signal;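 note: RPMI8826 multiple myeloma cell line at 5000 cells per well; test concentration not given here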
[20] = target: E3 ubiquitin-protein ligase XIAP (Homo sapiens) (UniProt P98170); assay: XIAP binders, primary screen, biophysical, small-molecule microarray, fluorescence 635 nm (AID 1181); conditions: small-molecule microarray binding, higher = more signal;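 note: score merges 667 nm emission and signal to noise over triplicate slides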
Sequence of E3 ubiquitin-protein ligase XIAP (Homo sapiens) (P98170 whole entry, looked up): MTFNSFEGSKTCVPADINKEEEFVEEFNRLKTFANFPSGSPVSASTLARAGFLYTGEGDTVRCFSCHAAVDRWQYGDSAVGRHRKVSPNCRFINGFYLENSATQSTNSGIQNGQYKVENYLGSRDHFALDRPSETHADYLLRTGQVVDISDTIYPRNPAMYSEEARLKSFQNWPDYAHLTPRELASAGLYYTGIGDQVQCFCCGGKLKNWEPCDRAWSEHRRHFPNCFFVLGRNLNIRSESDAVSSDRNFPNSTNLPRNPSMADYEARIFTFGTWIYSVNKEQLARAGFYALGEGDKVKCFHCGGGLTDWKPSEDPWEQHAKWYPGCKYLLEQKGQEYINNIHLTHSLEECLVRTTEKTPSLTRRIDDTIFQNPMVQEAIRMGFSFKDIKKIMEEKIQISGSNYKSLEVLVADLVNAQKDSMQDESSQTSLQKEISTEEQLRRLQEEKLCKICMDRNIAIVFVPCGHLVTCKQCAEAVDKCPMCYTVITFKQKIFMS

Row | SMILES | z-score [1] | z-score [2] | z-score [3] | z-score [4] | z-score [5] | z-score [6] | z-score [7] | z-score [8] | z-score [9] | z-score [10] | z-score [11] | z-score [12] | z-score [13] | composite z-score [14] | z-score [15] | z-score [16] | z-score [17] | z-score [18] | z-score [19] | composite z-score [20]
1 | COC(=O)[C@@]1(Cc2ccccc2)[C@H]2c3cc(C(=O)N4CCCC4)n(Cc4ccc(C)o4)c3C[C@H]2CN1C(=O)c1ccccc1 | -1.25 | 0.726 | 0.252 | -1.47 | -2.33 | 1.78 | -0.753 (inactive) | -1.02 | -0.449 | -0.646 (inactive) | -1.59 | 0.476 (inactive) | -1.5 (inactive) | -0.376 (inactive) | 0.399 (inactive) | -0.219 (inactive) | -0.691 (inactive) | -0.471 (inactive) | -2.47 | 0.0632
2 | CN(C)CCCNC(=O)[C@@]1(Cc2ccccc2I)c2ccccc2C(=O)N(Cc2ccccc2C(F)(F)F)[C@H]1c1ccc(CO)cc1 | -2.7 | -0.469 | -5.13 | -3.8 | -4.33 | -1.04 | 0.64 (inactive) | -0.98 | -2.43 | -5.93 (inactive) | -6.04 | -6.8 (inactive) | -7.53 (inactive) | 0.35 (inactive) | 0.0993 (inactive) | 0.653 (inactive) | -0.299 (inactive) | 0.247 (inactive) | -4.01 | -0.288
3 | CC(C)(C)N1CC=CC23O[C@@H]4/C=C\CCCOC(=O)C4[C@H]2C(=O)N(CCO)[C@@H]3C1=O (stereo not given in full) | -0.612 | 1.15 | -0.664 | 0.889 | -0.689 | -0.388 | -0.79 (inactive) | -0.0669 | 1.11 | -0.876 (inactive) | -0.636 | 0.0998 (inactive) | -0.0023 (inactive) | -0.252 (inactive) | 0.18 (inactive) | 0.338 (inactive) | -0.599 (inactive) | -0.814 (inactive) | -0.053 | -0.142
4 | CCCCC(O)C1C=CC2C(=O)N(C3CCCCC3)C(=O)C2N1Nc1ccc(OC)cc1 (stereo not given) | -0.875 | 0.325 | -0.572 | 0.0802 | -1.22 | -0.307 | -0.109 (inactive) | -0.111 | 0.024 | 0.112 (inactive) | -0.414 | -2.57 (inactive) | -0.496 (inactive) | 1.12 (inactive) | 0.89 (inactive) | 0.669 (inactive) | -1.01 (inactive) | -0.584 (inactive) | -0.369 | 0.0617
5 | CN1C(=O)C2C=CC(C(O)c3ccccn3)N(Nc3ccccc3)C2C1=O (stereo not given) | 0.169 | -0.103 | -0.164 | -0.309 | 0.497 | -0.562 | -0.234 (inactive) | 0.184 | 0.0223 | -0.205 (inactive) | -1.03 | 0.727 (inactive) | -0.467 (inactive) | 1.42 (inactive) | 1.28 (inactive) | 1.57 (inactive) | -0.206 (inactive) | -0.387 (inactive) | -0.878 | 0.742
6 | CCC(CC)C(O)C1C=CC2C(=O)N(c3ccccc3)C(=O)C2N1Nc1ccc(C#N)cc1 (stereo not given) | 0.313 | -0.534 | -0.136 | 0.436 | -0.452 | -1.03 | -1.29 (inactive) | -0.659 | -0.0284 | 0.158 (inactive) | -0.813 | -0.174 (inactive) | -0.253 (inactive) | -1.69 (inactive) | 1.55 (inactive) | -0.358 (inactive) | -0.698 (inactive) | 0.133 (inactive) | -0.308 | -0.101
7 | COCCOC(=O)N1C(=O)[C@@]2(c3cc(C#CCCO)ccc31)[C@H](C(=O)NC[C@H](O)c1ccccc1)[C@H]1C(=O)O[C@H](c3ccccc3)[C@H](c3ccccc3)N1[C@@H]2c1ccc(O)cc1 | 0.292 | 0.0669 | 0.289 | 0.715 | 0.568 | 0.467 | -0.734 (inactive) | 0.571 | -0.446 | 0.224 (inactive) | 0.816 | 0.562 (inactive) | 0.858 (inactive) | 1.34 (inactive) | 0.29 (inactive) | 1.36 (inactive) | 1.01 (inactive) | 0.887 (inactive) | 1.04 | -0.0126
8 | O=C(CCN1CCOCC1)c1cccc(O)c1 | 0.867 | 0.75 | -0.891 | -3.16 | -1.74 | 0.109 | -0.163 (inactive) | -0.0964 | -2.97 | 0.36 (inactive) | 1.19 | -0.804 (inactive) | -1.43 (inactive) | -1.44 (inactive) | -0.407 (inactive) | -1.07 (inactive) | 0.251 (inactive) | 0.737 (inactive) | -1.6 | 0.226
9 | CC(C)C(=C=CC[C@H](O)c1ccccc1OCCO)C[C@H](O)c1ccccn1 | 0.82 | -0.27 | 1.33 | 0.198 | 0.0964 | 0.714 | 0.085 (inactive) | -0.332 | -1.3 | -0.607 (inactive) | 0.644 | -0.669 (inactive) | 0.34 (inactive) | -3.95 (inactive) | 0.4 (inactive) | 0.398 (inactive) | 0.762 (inactive) | 0.577 (inactive) | 0.285 | -0.226
10 | CC(C)c1ccc(NN2C(C(O)c3c(F)cccc3Cl)C=CC3C(=O)N(c4ccccc4)C(=O)C32)cc1 (stereo not given) | -0.755 | 0.205 | -0.314 | -0.414 | -1.32 | -2.03 | -2.25 (inactive) | -0.738 | 0.584 | -1.71 (inactive) | -1.59 | -0.134 (inactive) | -1.35 (inactive) | 1.36 (inactive) | 0.807 (inactive) | 1.5 (inactive) | -0.576 (inactive) | -0.895 (inactive) | -1.42 | -0.132
11 | CCOC(=O)C[C@H]1[C@H](OC(=O)c2ccc(-c3ccccc3)cc2)[C@@H](NC(=O)c2ccc3ccccc3c2)c2cc(OCCCO)ccc2N1C(=O)Cc1ccc(OC)cc1 | 0.0289 | 0.965 | 0.0837 | -0.379 | 0.0182 | 2.96 | -0.000915 (inactive) | 0.462 | 0.189 | 0.24 (inactive) | 0.339 | -0.461 (inactive) | 0.158 (inactive) | -0.173 (inactive) | -0.501 (inactive) | -0.169 (inactive) | 0.281 (inactive) | 0.454 (inactive) | 0.507 | 0.144
12 | Cc1ccc(S[C@]2(C(=O)O)CC(=O)N(C3Cc4ccccc4C3)[C@@H]2c2ccc(CO)cc2I)cc1 | 0.214 | 0.278 | -0.671 | -2.95 | -2.88 | 0.0324 | -0.939 (inactive) | -0.137 | -0.717 | 0.477 (inactive) | 0.186 | -1.99 (inactive) | -1.95 (inactive) | 0.0058 (inactive) | -0.109 (inactive) | -0.219 (inactive) | 0.602 (inactive) | 0.447 (inactive) | -1.78 | -0.0726
13 | COc1ccc([Si](C)(C)[C@H]2[C@H](CC(=O)N(CCO)Cc3ccccc3)O[C@@]3(C(=O)N(Cc4cccc(N5CCC5=O)c4)c4ccccc43)[C@@H]2C)cc1 | -1.42 | 1.48 | -1.93 | -1.6 | -4.08 | 0.967 | 0.498 (inactive) | -0.873 | -1.27 | -1.97 (inactive) | -0.412 | -0.0113 (inactive) | -2.76 (inactive) | -1.19 (inactive) | 0.295 (inactive) | 1.17 (inactive) | 0.405 (inactive) | 0.169 (inactive) | -3.11 | 0.0259
14 | C[N+](C)(C)CCCCCCNC(=O)[C@H]1C[C@H]2C(=O)N3CCC[C@H]3C(=O)N2[C@H]1c1ccc(O)cc1 | -0.827 | 0.262 | -1.14 | 0.327 | 0 | -1.4 | 0.435 (inactive) | -0.655 | -0.439 | 0.194 (inactive) | 0.202 | -0.652 (inactive) | 0.488 (inactive) | -2.18 (inactive) | 2.48 (inactive) | -0.201 (inactive) | -0.834 (inactive) | -1.15 (inactive) | -0.603 | 0.127
15 | CCOc1cc(C(O)C2C=CC3C(=O)N(c4ccccc4)C(=O)C3N2Nc2ccc([N+](=O)[O-])cc2)ccc1O (stereo not given) | -0.499 | -0.742 | -0.527 | 0.162 | -0.223 | -2.36 | -2.03 (inactive) | -0.459 | -0.908 | -0.373 (inactive) | -0.506 | -0.571 (inactive) | -0.669 (inactive) | 0.377 (inactive) | 0.878 (inactive) | -0.864 (inactive) | -0.763 (inactive) | -0.709 (inactive) | -0.901 | -0.127
16 | [N-]=[N+]=NCc1ccccc1C[C@@]1(C(=O)NCC(O)CO)N=C(c2ccc(OCCCO)cc2)O[C@@H]1c1ccccc1CN=[N+]=[N-] (stereo not given in full) | -1.05 | 0.208 | -0.0726 | -1.4 | -2.2 | -0.382 | -1.04 (inactive) | -0.762 | -0.737 | -0.2 (inactive) | 0.376 | -0.247 (inactive) | -1.3 (inactive) | 0.34 (inactive) | 2.33 (inactive) | 0.0651 (inactive) | 0.322 (inactive) | -0.0665 (inactive) | -1.03 | -0.377
